Hits are enriched below; roughly 7.9% of the tested compounds scored in any of these assays.
FMDV antiviral: High Throughput Screening for Foot and Mouth Disease Virus Antivirals. FMDV antiviral cell-based qHTS. Potency, µM (doses to about 57.9 µM), inactives show top-dose activity change, negative = inhibition, actives largely listed as inhibitors. 410,000 compounds, 1.2% hits. AID 1159524, 2015; calls by dose curve; tested in HEK293T cells; also: read-out not given here; potency is read from the fitted curve at half-maximal effect; nearly all actives have a fitted effect of over 45% in size
HCV inh: qHTS Assay for Inhibitors of Hepatitis C Virus (HCV) | Huh7.5.1 HCVcc-Cre infection, luciferase reporter, 44 h | Potency, µM (titrated, usually from 41.8 µM), for the others: top-dose activity change, negative = inhibition, most hits filed as inhibitors | 340,000 compounds, 3.4% hits | AID 651820, 2012; active = well fitted inhibition curve with a large enough effect; inconclusive = small, poorly fitted or top-dose-only effect, or another doubt; inactive = no such curve, though single readings can be large or run the other way; also: potency is read from the fitted curve at half-maximal effect
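Infectious HCV cell culture screen: compound-treated cells (1,000/well, pre-plated 4 h) are infected with HCVcc-Cre at roughly 0.5 moi and grown 44 h. Infection is quantified by luciferase signal after 15 min substrate incubation at room temperature.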
Marburg entry inh: qHTS for inhibitors of binding or entry into cells for Marburg Virus; Marburg virus pseudotyped entry inhibition, cell reporter; Potency, µM (doses to about 37.8 µM), for the others: at the highest dose activity change, negative = inhibition, hits mostly inhibitors; 300,000 compounds, 1.8% hits; AID 540276, 2011; calls by dose curve; tested in HEK293 cells; also: potency is read from the fitted curve at half-maximal effect
Lassa entry inh: qHTS for Inhibitors of binding or entry into cells for Lassa Virus. Lassa virus pseudotype entry inhibition, cell reporter. Potency, µM (highest dose often 37.9 µM), for inactives: top-dose activity change, negative = inhibition, hits mostly inhibitors. 300,000 compounds, 1.2% hits. AID 540256, 2011; calls by dose curve; tested in HEK293 cells; also: potency is read from the fitted curve at half-maximal effect; nearly all actives have a fitted effect of over 50% in size
HCMV antiviral: qHTS Assay for inhibitors of the human cytomegalovirus (HCMV); HFF cells, HCMV-luciferase reporter, 72 h; active compounds read low; activity change, negative = inhibition, % at 57.5 µM; 410,000 compounds, 4.5% hits; in the data active = activity change below about -60%; inconclusive = no clear call, values can overlap the other calls; inactive = above about -39%
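Screen run at 2 compound doses on HFFs infected with reporter HCMV, MOI 1 PFU/cell. Luciferase activity from cell lysates at 72 h post infection gave inhibition relative to buffer-only and Salinomycin wells.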
* = called active by the depositor; ? = inconclusive; . = not tested or not shown; + = active, no number; ! = a repeat was not active; [ ] = dose if it differs, or a comment. % is scaled to controls: 0 for no effect and ±100 for the full control effect.

SMILES | FMDV antiviral | HCV inh | Marburg entry inh | Lassa entry inh | HCMV antiviral
O=C1CC(c2ccc(F)cc2)CC2=C1C(c1ccc([N+](=O)[O-])o1)Nc1ccccc1N2 (stereo not drawn) | -3% | ? | 10µM* | ? | -24
Cc1cc(O)c(C(=O)/C=C/c2cccc([N+](=O)[O-])c2)c(=O)o1 | 18µM* | -8% | ? | 12%[46.1 µM] | -19
C(=N\Nc1nc(N2CCOCC2)nc(N2CCOCC2)n1)/c1cccnc1 | -14% | -6% | 7% | 4% | 33
Cc1cc(Br)ccc1OCCCCN1CCCCC1 | -16% | 10µM* | ? | -8% | -36
Cc1nn(Cc2ccccc2Cl)c(C)c1NC(=O)c1nc2ncccn2n1 | -14% | 16% | 4% | -1% | -63*
COC(=O)[C@@H]1CC[C@H](C)[C@@H](c2ccc(C)cc2)N1C(=O)c1ccc(C=NOC[C@@H](O)[C@H]2O[C@@H]3OC(C)(C)O[C@H]3[C@@H]2O)cc1 | . | . | 28%[14.2 µM] | 10%[14.3 µM] | .
C#CCN(C[C@@H]1[C@@H](OC(=O)NC2CC2)[C@@H](OC(=O)NC2CC2)CN(C(=O)OC(C)C)N1C(=O)OC(C)C)S(=O)(=O)c1ccc(C)cc1 | -1% | . | . | . | 2
Cc1cccc(NC(=O)COc2ccc(Br)cc2/C=N/O)c1 | 0% | 35µM* | ? | ? | 24
CCCCC(=O)OC1=C(C(=O)c2ccccc2)N(CCC)S(=O)(=O)c2ccccc21 | -12% | . | ? | -4%[46.1 µM] | -86*
O=C(Cn1c(-c2cccs2)cc2cc(Cl)ccc21)N1CCN(c2ccccc2F)CC1 | 8% | . | . | ? | -13
CC1(C(=O)Nc2cccc(OC(F)(F)F)c2)Cc2c(-c3ccc4c(c3)OCO4)ccnc2O1 (stereo not drawn) | -1% | . | . | . | -60*
CCOc1ccc(NC(=O)CN(C)C(=O)c2ccc3[nH]c4c(c3c2)CC(C)CC4)cc1OCC (stereo not drawn) | 9% | 0.56µM* | -6% | 0% | .
CCN(CC)/N=N/C1=C2C(C)=CC(C)=NC2N=N1 (stereo not drawn) | . | . | 11% | . | .
CCCC(C)C(=O)Nc1cc([N+](=O)[O-])ccc1Cl (stereo not drawn) | 0% | -20% | 5%[46.1 µM] | 4%[46.1 µM] | ?
COc1ccc(CN(CC(O)COCc2ccccc2)S(=O)(=O)c2ccccc2Br)cc1OC (stereo not drawn) | -8% | 11µM* | . | . | -22
Cc1cc(C)n(CCc2nc3c4ccccc4nc(SCc4ccc(Cl)cc4)n3n2)n1 | -4% | . | . | 6%[46.1 µM] | 0
COc1cc(C=CC(=O)c2cc(OC)c(OC)c(OC)c2)cc(OC)c1OC | 13µM* | ? | ? | 7.9µM* | -97*
O=C(N/N=C/c1ccccc1)c1[nH]c2ccc(Br)cc2c1-c1ccccc1 | 10% | ? | ? | ? | -99*
COc1ccccc1N=c1sc2ccccc2n1C | . | 1.8µM* | -17% | -2% | -26
COc1ccc(-c2csc(NC(=O)Cc3ccccc3F)n2)cc1OC | -27% | 10µM* | ? | . | ?
COc1cccc(CNC(=O)CN(c2ccc(C(C)C)cc2)S(=O)(=O)c2c(C)n[nH]c2C)c1 | -29% | . | ? | ? | -24
Cc1cc(C(C)(C)C)c(O)c(C(C)(C)C)c1 | -4% | -7% | . | . | -27
COc1ccc(CNC(=O)CCS(=O)(=O)c2cc3c4c(c2)CCN4C(=O)CC3)cc1OC | -1% | . | . | 19%[46.1 µM] | 16
Cc1c(C#N)c(O)[nH]c(=O)c1N=Nc1ccc(S(N)(=O)=O)cc1 | -6% | 0% | 4%[46.1 µM] | 0%[46.1 µM] | -32
Cc1cc[n+](CC[n+]2ccc(C)cc2)cc1 | 5% | 20% | . | . | -21
SMILES | FMDV antiviral | HCV inh | Marburg entry inh | Lassa entry inh | HCMV antiviral
COc1cc(/C=N/Nc2nc(-c3ccc(S(=O)(=O)N(C)C)cc3)cs2)ccc1O | 35µM* | ? | . | . | -65*
COc1ccc(CCN2CCCC(CN(C)Cc3cc(OC)ccc3OC)C2)cc1 (stereo not drawn) | -8% | 10µM* | . | . | -9
COc1ccc(-c2csc(NC(=O)C3=NN(c4ccccc4)C(=O)CC3)n2)cc1 | 20µM* | 7.1µM* | ? | ? | -32
CC1(C)SC(=S)N(/N=C/c2ccccc2)C1N(O)C(=O)Nc1ccc([N+](=O)[O-])cc1 (stereo not drawn) | 4% | ? | 18µM* | 0% | -26
CC(=O)C(C)Oc1ccc2c3c(c(=O)oc2c1)CCCCC3 (stereo not drawn) | 16% | 35µM* | 12% | 20% | 4
CC(=O)N1CCc2cc(S(=O)(=O)C(C)CC(=O)Nc3ccc(Br)c(C)c3)ccc21 (stereo not drawn) | -20% | . | . | 17%[46.1 µM] | -18
CC(=O)N1c2nc(C(C)C)nn2C2(CCCCC2)[C@@H]2CCCC[C@@H]21 | -29% | . | -24%[46.1 µM] | 18%[46.1 µM] | -11
Cc1nn(-c2ccc(F)cc2)c2sc(C(=O)N3CCCCCC3)cc12 | 45% | 14µM* | -20% | -26% | -8
CCCS(=O)(=O)N1CCN(Cc2ccc3c(c2)c2ccccc2n3CC)CC1 | ? | ? | 10µM* | ? | 4
O=C(c1ccco1)N1CCN(c2nc3c(F)cc(F)cc3s2)CC1 | -5% | . | . | ? | 17
COc1ccc(C(=O)c2c(C(F)(F)F)oc3c2C(=O)c2ccccc2C3=O)cc1OC | 10µM* | ? | 2.8µM* | 2.5µM* | -103*
COc1ccc(-c2cc(C)no2)cc1S(=O)(=O)NCc1ccco1 | 69% | . | . | 15%[46.1 µM] | 0
O=C(/C=C/c1ccc2c(c1)OCO2)Nc1nncs1 | 58% | 0% | . | . | 77
CCOC(=O)N1CCN(Cc2nc3cc(NC(C)=O)ccc3n2C(C)C)CC1 | -16% | . | ? | -24%[46.1 µM] | 69
CCCN(CC(=O)Nc1ccccc1OC)C(=O)c1ccc2[nH]c3c(c2c1)CC(C)CC3 (stereo not drawn) | ? | 7.9µM* | ? | ? | -4
Clc1cccc(Cl)c1CON/C=N/c1ncnc2sccc12 | ? | 11µM* | ? | ? | ?
COc1cccc(-c2nc(CS(=O)(=O)CC(=O)NC3CCCc4ccccc43)c(C)o2)c1 (stereo not drawn) | -7% | 11µM* | . | . | ?
Cc1cccc(N(C)C(=O)C2CCN(S(=O)(=O)c3cccc4nonc34)CC2)c1 | -4% | . | . | -26%[46.1 µM] | -17
O=C(CCc1nc(-c2cccs2)no1)Nc1ccccc1[N+](=O)[O-] | 12% | . | ? | 6%[46.1 µM] | -20
COc1cc(OC)c(NC(=O)CCCn2nc(C)c3c(C)n(-c4ccccc4)nc3c2=O)cc1Cl | ? | . | . | 6%[46.1 µM] | -10
COc1ccc2c(c1)c(CC(=O)Nc1ccc(C(C)=O)cc1)c(C)n2C(=O)c1ccc(Cl)cc1 | 18% | -28% | ? | ? | 19
COc1ccc(C(=O)Nc2ccc(C3(C#N)CCCC3)cc2)cc1 | 16% | 5.6µM* | 11%[14.2 µM] | ? | -75*
Cc1oc(-c2ccc(Cl)cc2)nc1CN1CCC(C(=O)N2CCc3ccccc3C2)CC1 | 22µM* | -18% | 3% | . | .
COc1ccc(CN2CCN(S(=O)(=O)c3ccc(NC(C)=O)cc3)CC2)c(OC)c1OC | -10% | -11% | . | -20%[46.1 µM] | -98*!
Cc1cccc(NC(=O)C2CCN(S(=O)(=O)c3c(C)noc3/C=C/c3ccco3)CC2)n1 | 0% | ? | -39% | -18% | -66*
CCOc1ccc(-n2nc3ccc(NC(=O)CC)cc3n2)cc1 | 44% | ? | 24% | ? | 39
CCCCC/C=C\C\C=C/C=C/C=C/[C@@H](SC[C@H](N)C(=O)NCC(=O)O)[C@@H](O)CCCC(=O)O | -11%[0.463 µM] | . | . | . | .

Source: PubChem BioAssay (National Center for Advancing Translational Sciences (NCATS))
